Only some compounds are listed: those with a hit (about 7.5% of all), similar ones and a draw of the others.
FLuc counter = inhibits or activates purified firefly luciferase, miR-21 counter-screen; purified FLuc, Km substrates, luminescence inhibition; Potency, µM (highest dose often 57.5 µM), inactives show top-dose activity change, negative = inhibition, hits mostly inhibitors; hit rate 6.9% among 360,000;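 further: plate controls were vehicle for no effect and reference inhibitor for full effect; nearly all actives have a fitted effect of over 55% in size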
Target sequence (P08659 whole entry, looked up): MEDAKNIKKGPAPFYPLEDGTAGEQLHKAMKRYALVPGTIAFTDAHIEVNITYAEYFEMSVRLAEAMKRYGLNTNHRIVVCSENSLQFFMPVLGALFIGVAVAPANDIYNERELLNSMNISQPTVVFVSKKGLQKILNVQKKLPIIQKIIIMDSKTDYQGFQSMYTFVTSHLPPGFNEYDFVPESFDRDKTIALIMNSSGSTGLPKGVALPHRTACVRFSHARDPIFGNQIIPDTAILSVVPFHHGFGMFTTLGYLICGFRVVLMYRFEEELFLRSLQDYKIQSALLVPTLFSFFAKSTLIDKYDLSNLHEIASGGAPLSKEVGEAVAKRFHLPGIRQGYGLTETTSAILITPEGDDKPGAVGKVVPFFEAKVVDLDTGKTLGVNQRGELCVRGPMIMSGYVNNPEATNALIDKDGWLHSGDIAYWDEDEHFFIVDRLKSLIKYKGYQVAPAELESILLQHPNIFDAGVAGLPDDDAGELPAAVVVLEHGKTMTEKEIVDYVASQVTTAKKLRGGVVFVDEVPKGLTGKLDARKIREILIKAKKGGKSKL
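Purified P. pyralis luciferase, 10 nM final, with Km-level 10 uM D-luciferin and 10 uM ATP in 50 mM Tris acetate pH 7.5, 10 mM Mg acetate, 0.01% Tween-20, 0.05% BSA; 6-point qHTS titration about 60 µM downward; luminescence read.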
Rab9 prom act = Rab9 promoter activation. AID 485297. hit rate 2.8% among 320,000. Potency, µM (series often up to 9.22 µM), for inactives: top-dose activation, negative = inhibition, most hits filed as activators. Huh7 Rab9 promoter-luciferase reporter, luminescence, 24 h; further: % of control where 0% means no effect; nearly all actives have a fitted effect of over 60% in size
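Huh7 cells stably carrying Rab9 promoter–luciferase reporter, plated 1500 cells/well, compound added after 2 h and incubated 24 h at 37 °C; luciferase luminescence then read after 10 min with detection reagent.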
NPC1 promoter act = activators of NPC1 promoter; AID 485313; hit rate 2.4% among 320,000; Potency, µM (series often up to 9.22 µM), for inactives: at the highest dose activation, usual class: activators; Huh7 NPC1 promoter luciferase reporter, 24 h; further: % of control where 0% means no effect; nearly all actives have a fitted effect of over 60% in size
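NPC1 promoter–luciferase Huh7 cells; 24 h compound; luminescence.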
SMN2 splice enh = enhancers of SMN2 splice variant expression | Potency, µM (highest dose often 46.1 µM), for inactives: at the highest dose activity change, positive = activation, most hits filed as activators | HEK293 SMN2-luciferase splicing reporter, luminescence, 30-36 h | hit rate 2.8% among 210,000; further: % of control where 0% means no effect; nearly all actives have a fitted effect of over 55% in size
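HEK293 cells carry an SMN2 […]–luciferase reporter in which exon 7 inclusion puts luciferase in frame. Cells were plated 10-12 h before compound addition, then incubated 30-36 h at 37C. ONE-Glo luminescence was read; sodium butyrate at 4.5 mM final served as control.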
ELG1 genotox = genotoxicity induction in ELG1-luciferase HEK293T cells. HEK293T ELG1-luciferase reporter, luminescence, 16 h. Potency, µM (highest dose often 46 µM), for inactives: at the top dose activity change, positive = activation, actives largely listed as activators. hit rate 1.3% among 330,000; further: % of control where 0% means no effect; nearly all actives have a fitted effect of over 60% in size
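Screening used a luciferase reporter fused to human ELG1 in HEK293T cells. Luminescence was read on a CCD plate imager after 16 hr exposure and 30 min ONE-Glo incubation.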
Starred values were filed as active, the others as inactive; ? = inconclusive; nt = no result given. The call rests on the fitted dose curve; in most records, active means well fitted curve in the direction sought with a large enough effect; inconclusive means small, poorly fitted or top-dose-only effect, or another doubt; inactive means no such curve, though single readings can be large; an effect the other way counts as inactive or inconclusive. Potency means the concentration at half of the fitted maximal effect.

SMILES | FLuc counter | Rab9 prom act | NPC1 promoter act | SMN2 splice enh | ELG1 genotox
O=C(CCN1C(=O)/C(=C/c2cccs2)SC1=S)N1CCCCC1 | 15µM* | -21% | -20% | nt | 7%
Cc1nn2cc(-c3ccc(Cl)cc3)cnc2c1Cl | ? | 3.2µM* | 3.5µM* | 5.6µM* | ?
CC(C)CCC(CC(C)O)c1n[nH]c(=S)n1-c1ccccc1 (configuration not stated) | 4% | -6% | -1% | -7% | -1%
CC(Nc1ncnc2c1cnn2-c1cccc(Cl)c1)c1ccccc1 (configuration not stated) | 24µM* | nt | nt | nt | nt
CC(=O)O/N=C(\N)c1ccc(-c2csnn2)cc1 | ? | 26% | 17% | nt | ?
O=C(COC(=O)c1ccccc1)NC(=O)NC1CCCC1 | -5% | -3% | -2% | nt | 2%
O=C(CCC1CCCCC1)Nc1nncs1 | 1% | 3% | -1% | nt | 1%
CN(C)CCNc1oc(/C=C/c2ccccc2)nc1C#N | -12% | 6% | 10% | 9% | 11%
C#CCOCCOCCOCCNc1nc(N2CCN(C(=O)[C@H](CCC(=O)O)n3cc([C@@H](N)CCCCN)nn3)CC2)nc(N2CCN(C(=O)[C@H](CCCCN)n3cc([C@@H](N)CC(N)=O)nn3)CC2)n1 | nt | nt | nt | nt | 4%
O=C(/C=C/c1ccc(N2CCCCC2)c([N+](=O)[O-])c1)c1ccc(S(=O)(=O)N2CCCC2)cc1 | -5% | -6% | -7% | -54% | 18%
COc1ccc(NC(=O)c2c(NC(=O)C(F)(F)F)sc3c2CCCCC3)cc1 | 13µM* | nt | nt | -56% | nt
O=C(/C=C/c1cccc(F)c1)c1ccc(N2CCOCC2)cc1 | 1.1µM* | ? | ? | nt | ?
Cc1ccc(NC(=S)N2CCCC(c3nc4ccc(C)cc4[nH]3)C2)c(C)c1 (configuration not stated) | -8% | 0% | 1% | -4% | -7%
CCOc1ccc(-c2cc(CCCC(=O)NCc3cccnc3)no2)cc1 | 11µM* | ? | ? | 13% | ?
CNc1ccc(/C=C/C(=O)c2ccc3c(c2)OCCO3)cc1[N+](=O)[O-] | 6µM* | -7% | 2% | -8% | ?
CCC(=O)Nc1ccc(NC(=O)c2oc3ccccc3c2C)cc1 | 5.4µM* | -9% | -5% | nt | 9%
Cc1ccc(-c2nnc(COc3cccc(-n4cnnn4)c3)o2)cc1 | 19µM* | 12% | 4% | -10% | 8%
O=c1c(Cc2ccccc2)c(O)ccn1CCc1cnc[nH]1 | -2% | 1% | 0% | -6% | 3%
C/C(=N\Nc1ccc(C(=O)O)cc1)c1ccc2c(c1)Nc1ccccc1S2 | 2.1µM* | ? | ? | nt | 11%
CCc1ccc(-c2csc(NC(=O)C3=NN(c4ccccc4)C(=O)CC3)n2)cc1 | 6µM* | -14% | 1% | -43% | -1%
Cc1ccc(-c2nc(-c3ccccn3)no2)cc1 | 0.085µM* | 0.0002µM* | -28% | nt | -7%
Cc1cc(Cl)c2oc(C(=O)N3CCN(C(=O)c4ccco4)CC3)c(C)c2c1 | 11µM* | ? | ? | nt | ?
CCOc1ccc2oc(C(=O)Nc3ccc4c(c3)OCO4)c(C)c2c1 | 5.4µM* | 2.8µM* | 3.2µM* | nt | ?
COc1ccc(NC(=O)c2cc(-c3ccc4c(c3)OCO4)on2)cc1 | -8% | -2% | -1% | nt | 3%
Cc1c(O)c2ccccc2oc1=O | -5% | 0% | -2% | nt | 1%
SMILES | FLuc counter | Rab9 prom act | NPC1 promoter act | SMN2 splice enh | ELG1 genotox
c1ccc2nc3ccccc3nc2c1 | -14% | 21% | 6% | -7% | 0%
Cc1ccc(NC(=O)Nc2ccc3c(c2)CCC3)cc1 | ? | 2µM* | 2µM* | nt | ?
Cc1cccc(NC(=O)CSc2nnc(-c3cc(C)[nH]n3)n2N)c1 | ? | 6% | 8% | nt | 0%
CC(C)(C)C1CCc2onc(C(=O)Nc3cnn(Cc4ccc(F)cc4)c3)c2C1 (configuration not stated) | 1% | -6% | -4% | 0% | 13%
N/C(=N\OC(=O)COc1ccc(Cl)cc1)c1cccnc1 | ? | 1% | 4% | 19% | 9%
Cc1cc(C)cc(C(=O)OCC(=O)NC(=O)NC2CCCC2)c1 | -3% | -3% | 1% | nt | -2%
COc1ccc(-c2nn(-c3ccccc3)cc2/C=C/C(=O)N2CCOCC2)cc1OC | 24µM* | -2% | 0% | 11% | -1%
Cc1nc(NC(=O)c2c(-c3ccccc3Cl)noc2C)sc1C | -4% | -6% | 1% | nt | -8%
Cc1cc(C)n(-c2nc3c(c(=O)[nH]c(=O)n3C)n2CCc2ccccc2)n1 | 2% | 1% | 2% | 14µM* | -4%
